From PubChem
Sfp PPTase inh: blocks B. subtilis Sfp PPTase activity | Q9F4F7 | Biochemical Sfp PPTase activity, qHTS | Potency, µM, without a hit: largest response in the series, negative = inhibition, hits mostly inhibitors | hit rate 3.5% among 310,000 | AID 1490;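 further: the enzyme is Sfp with the accession as filed and its product quenches rhodamine fluorescence; potency means the concentration at half of the fitted maximal effect; 0% = enzyme reaction without inhibitor and -100% = no enzyme wells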
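Fluorescence-quenching assay: 15 nM Sfp-PPTase preincubated 15 min at room temperature with compound, then 5 uM rhodamine-CoA and 12.5 uM BHQ-2-labelled YbbR peptide added. Fluorescence (ex 525/em 598 nm) read at start and after 30 min; difference gives rate.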
ELG1 DNA repair: inhibitors of ELG1-dependent DNA repair in HEK293T cells; HEK293T ELG1-luciferase reporter, luminescence, 16 h; DNA damage induced by 5-fluorouridine; Potency, µM (top dose mostly 46.1 µM), without a hit: at the top dose activity change, negative = inhibition, actives largely listed as inhibitors; hit rate 2.3% among 330,000; further: potency means the concentration at half of the fitted maximal effect; nearly all actives have a fitted effect of over 55% in size
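In this reporter screen, reduction of luminescence relative to DMSO vehicle indicated activity. Compounds and 5-fluorouridine were added together to 2,000 cells per well, incubated for 16 hr at 37 °C, then developed with ONE-Glo.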
FBPA coupling cs: counter-screen for Giardia aldolase inhibitors: coupling enzyme system. coupling enzyme system counterscreen, AmpLite Red fluorescence. activity change, negative = inhibition, % at 58.2 µM, hits read low. hit rate 0.67% among 290,000. AID 2472; in the data active means activity change below about -30%
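Activity here indicates interference with the coupling reaction, not aldolase inhibition. Compounds at 57.5 uM final met coupling enzymes for 10 min at RT; substrate and AmpLite Red detection followed, with a 525/598 nm fluorescence read after 20 min.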
Giardia kill: Giardia lamblia killing | Giardia lamblia trophozoite viability | activity change, % at 7.66 µM, hits read low | hit rate 0.15% among 340,000 | AID 540267; in the data active means activity change below about -80%; inconclusive means between about -30% and that limit;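 further: parasites exposed to compound for two days anaerobically before the ATP read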
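Media and compound were dispensed first, then trophozoites at 100 cells/well; plates sat 48 hrs at 37 deg C without oxygen before ATP luminescence reagent was added and read after 15-30 min at room temperature.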
Active calls of the source: *; ? = inconclusive; . = no result shown. This is a sample that favours compounds with a hit; in the whole collection about 5.5% have one here. Unless noted, the call rests on the fitted dose curve; in most records, active means well fitted curve in the direction sought with a large enough effect; inconclusive means small, poorly fitted or top-dose-only effect, or another doubt; inactive means no such curve, though single readings can be large; an effect the other way counts as inactive or inconclusive. Unless noted, on the % scale 0 is the no-effect control and ±100 the full control effect.

SMILES	Sfp PPTase inh	ELG1 DNA repair	FBPA coupling cs	Giardia kill
CCOC(=O)c1c(C)[nH]c(C(=O)Cn2c(=O)c3c(ncn3CC)n(Cc3ccccc3)c2=O)c1C	-9.1%	20.6µM*	0.6	2.1
O=C(CSc1ccc(-c2cccnc2)nn1)Nc1ccccc1	19.0%	-23.1%	.	14.0
COc1cc(C2Nc3ccccc3C(=O)N2Cc2ccco2)cc(OC)c1OC (stereo not given)	.	.	.	-17.7
Cc1cc(=O)n2cccc(O)c2n1	56.2µM*	?	-23.1	-4.8
O=C(c1ccco1)N1CCN(C(c2ccccc2Cl)c2nnnn2Cc2ccco2)CC1 (stereo not given)	50.1µM*	?	4.2	-3.1
C=CCn1c(COc2cccc(C)c2)nnc1SCC(=O)NC(=O)NCc1ccco1	25.1µM*	2.7%	0.6	-5.6
O=C(NCCNC(=O)c1cccs1)c1ccco1	-2.7%	?	0.3	-1.1
Cc1ccc(Cl)cc1NC(=O)CCS(=O)(=O)c1cccc2nonc12	11.5%	0.8%	-0.7	-0.4
O=C(NC1CCCCC1)Sc1ccc(Cl)cc1	28.2µM*	9.8%	0.0	14.8
C=CCn1c(NC(=O)c2ccc(C)cc2)nc2ccccc21	22.9%	?	-0.4	-6.4
CC(C)(C)C(=O)Nc1ccc(-c2cn3ccsc3n2)cc1	-10.1%	?	2.8	-96.7*
CN(C(=O)c1ccno1)c1nnc(-c2cnccn2)s1	50.1µM*	?	0.3	-12.6
COc1ccc2c(/C=N/NS(=O)(=O)c3ccc(C)cc3)c[nH]c2c1	56.2µM*	0.1%	3.5	3.9
COCCSc1ccccc1C(=O)N1CCC(Cc2ccccc2)CC1	-16.6%	23.1µM*	0.9	-12.8
COc1cc(/C=C/C(=O)OCC(=O)NCCC2=CCCCC2)cc(OC)c1OC	.	-4.1%	.	-6.1
N#C/C(=C\c1ccc(N2CCOCC2)o1)C(=O)Nc1ccc(O)cc1	-0.5%	?	-2.8	6.0
CN1C2=CC=CC=CC2=[N+](C)C12C([N+](=O)[O-])=CC(=[N+]([O-])[O-])C=C2[N+](=O)[O-] (stereo not given)	?	-0.8%	-16.1	-93.8*
Cc1cc(C)c(NC(=O)Nc2ccccc2)c(C)n1	.	0.3%	.	?
COc1ccc2c(c1)O[C@@H](c1ccc3c(c1)OCO3)[C@H](O)C2=O	-4.2%	.	3.0	.
COc1ccc(CCn2c(N)c(C(=O)NCc3ccco3)c3nc4ccccc4nc32)cc1OC	44.7µM*	10µM*	-20.2	-4.5
Cc1n[nH]c(C)c1CCNC(=O)C1CCC(=O)N(Cc2ccccc2F)C1 (stereo not given)	12.9%	11.1%	.	-6.0
O=S(=O)(O)CC(S)CS (stereo not given)	2.82µM*	.	.	.
O=[N+]([O-])c1ccccc1Nc1nc(-c2cccnc2)cs1	-5.7%	0.0%	0.2	7.2
CCCn1c(-c2ccc(F)cc2)nc2c(NC3CCN(Cc4ccccc4)CC3)nc(C)nc21	?	.	0.6	.
COc1ccc(-n2nc(C(=O)NCC(=O)NCC3COc4ccccc4O3)c3ccccc3c2=O)cc1OC (stereo not given)	16.2%	9.2µM*	0.8	7.5
SMILES	Sfp PPTase inh	ELG1 DNA repair	FBPA coupling cs	Giardia kill
COc1cc(OC)cc(C(=O)Oc2c(CN3CCOCC3)cc(Cl)c3cccnc23)c1	-9.3%	16.4µM*	-7.6	-11.1
CC(C)C(NC(=O)c1ccc(C(C)(C)C)cc1)C(=O)NCC1(N(C)C)CCCCC1 (stereo not given)	19.2%	24.2%	-0.2	7.9
O=C(Nc1ccc(S(=O)(=O)Nc2ncccn2)cc1)c1ccccc1Br	11.1%	2.5%	-1.3	-10.4
CC12CCC(C(=O)NCc3ccccc3)(OC1=O)C2(C)C (stereo not given)	10.2%	4.2%	1.5	8.1
O=C(NNC(=O)c1cccs1)c1ccco1	89.1µM*	27.3%	3.1	1.2
COc1ccc(NC2=NC(=S)N(c3ccccc3C)C23CCCCC3)cc1	-9.5%	-6.6%	-2.0	8.8
O=c1c(-c2ccc(Cl)cc2)nc2cnc(N3CCOCC3)nc2n1C1CC1	12.4%	.	2.2	.
C=CCSC[C@@H]1Nc2cc(Cl)c(S(N)(=O)=O)cc2S(=O)(=O)N1	0.0%	.	-2.6	.
COc1ccc(C(=O)N(O)c2ccccc2)cc1	-8.0%	.	0.0	.
CCOc1ccccc1NC(=O)Cn1nc(-c2ccco2)ccc1=O	-6.1%	0.0%	-1.6	-5.7
CSc1ccc(-c2ccco2)nn1	31.6µM*	?	-15.1	6.8
CCCn1c(N)c(C(=O)CN(C)CC(=O)Nc2ccc(F)cc2)c(=O)[nH]c1=O	.	?	.	-7.4
Cc1ccc(S(=O)(=O)NNc2nc3ccccc3nc2C(F)(F)F)cc1	11.2µM*	1.1%	-1.7	-1.9
COc1ccc(C(=O)N2CCN(CCc3ccccn3)CC2)cc1	5.7%	3.6%	2.5	5.7
COC(=O)c1nn(-c2ccc3c(c2)CCN3C(C)=O)cc1O	-4.3%	-19.1%	.	-87.1*
CN(C)c1cccc2c(S(=O)(=O)Nc3ccccn3)cccc12	3.3%	1.4%	-11.2	15.1
Cc1ccc(S(=O)(=O)N2[C@@H](c3ccccc3F)C(C(=O)O)=CC[C@H]2c2ccc(Cl)c(Cl)c2)cc1	.	0.5%	.	?
COc1ccc(Nc2nc(-c3sc(NC(C)=O)nc3C)cs2)cc1	39.8µM*	?	-6.2	.
CCOC(=O)OCC1OC(c2ccc(C(C)=O)cc2)C=CC1Oc1ccc(-c2ccccc2)cc1 (stereo not given)	25.2%	.	0.3	.
O=C(C1CCN(S(=O)(=O)c2cccc3nsnc23)CC1)N1CCn2c1nc1ccccc12	3.5%	6.51µM*	2.8	-11.1
CCCCn1nc(C(=O)N(C)CC(=O)Nc2ccc(F)c(F)c2F)ccc1=O	.	23.7%	.	13.3
C#CCn1c(CCNC(=O)c2ccco2)nc2ccccc21	-2.6%	?	1.3	?
Cc1ccc(-n2nc3c(c2NC(=O)c2ccc(Br)o2)CSC3)c(C)c1	?	-1.7%	-35.3*	1.8
Cn1c2ccccc2c2cc(/C=N/NC(=O)c3ccccc3F)ccc21	5.5%	23.1µM*	0.5	3.0
O=C(NC(=S)N1CCN(c2ccccc2)CC1)c1ccc(S(=O)(=O)N2CCOCC2)cc1	11.2%	18.3µM*	-0.1	-2.2
SMILES	Sfp PPTase inh	ELG1 DNA repair	FBPA coupling cs	Giardia kill
CCSc1ccc(-c2ccco2)nn1	14.1µM*	?	-11.0	-23.2
COc1ccc(N(CC(=O)Nc2ccc3c(c2)OCO3)S(=O)(=O)c2ccccc2)cc1OC	9.0%	?	-0.1	-0.7
COc1ccc(C(=S)N2CCOCC2)cc1OC(=O)c1cc(OC)c(OC)c(OC)c1	44.7µM*	-4.1%	1.5	9.1
O=C1CSC(c2cccc([N+](=O)[O-])c2)N1Cc1ccccc1 (stereo not given)	15.6%	-0.2%	-0.4	4.3
O=[N+]([O-])c1ccc(/C=[N+](\[O-])[C@@H]2CCCC[C@@H]2/[N+]([O-])=C/c2ccc([N+](=O)[O-])o2)o1	?	?	-12.6	-82.2*
CC(=O)Nc1cccc(/C(C)=N/NC(=S)NC(C)C)c1	2.6%	?	0.5	6.6
Cc1c(CC(=O)O)c(=O)oc2cc(OCc3nn[nH]n3)ccc12	-2.3%	13.6%	-3.5	-2.7
COc1ccc(Br)cc1CN1CCN(C(=O)c2cccc(F)c2)CC1	50.1µM*	-20.6%	2.6	18.2
